Gal4-VP16 FLuc: counter-screen for ROR gamma inhibitors: Gal4-VP16 reporter | Drosophila S2 Gal4-VP16 UAS-luciferase, luminescence, 20 h | Potency, µM (titrated, usually from 53.6 µM), for inactives: at the highest dose activity, negative = inhibition, hits mostly inhibitors | 310,000 tested, 3.5% active | AID 2546;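 further: Gal4-VP16 expression switched on by copper sulfate through the metallothionein promoter; potency means the concentration at half of the fitted maximal effect; nearly all actives have a fitted effect of over 50% in size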
DT40 TDP1 no CPT: qHTS for Inhibitors of human tyrosyl-DNA phosphodiesterase 1 (TDP1): qHTS in cells in absence of CPT. Potency, µM (top dose mostly 46.2 µM), inactives show at the highest dose activity change, negative = growth inhibition, usual class: inhibitors. 420,000 tested, 15% active. AID 686978, 2013. DT40 Tdp1-/- hTDP1 cells, no CPT, ATP luminescence, 48 h; further: potency means the concentration at half of the fitted maximal effect; nearly all actives have a fitted effect of over 55% in size
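Stably hTDP1-transfected Tdp1-null chicken DT40 cells were treated with library compounds minus camptothecin and grown for at least 48 hr at 37 °C, after which cellular ATP was quantified by luminescence.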
DT40 TDP1 CPT: growth inhibition of DT40 Tdp1-/-;hTDP1 cells with camptothecin (screen for TDP1 inhibitors); chicken DT40 Tdp1-/-;hTDP1 cells + 20 nM CPT, ATP luminescence, 48 h; Potency, µM (doses to about 46.2 µM), for inactives: top-dose activity change, negative = growth inhibition, most hits filed as inhibitors; 420,000 tested, 12% active; AID 686979; further: potency means the concentration at half of the fitted maximal effect; nearly all actives have a fitted effect of over 55% in size
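Cell growth measured by CellTiter-Glo luminescence after a minimum 48 h, 37 C compound exposure with 20 nM CPT in Tdp1-knockout DT40 cells stably expressing hTDP1, seeded 400/well; qHTS titration format.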
RORgamma inh: blocks mouse ROR gamma transcriptional activity. 310,000 tested, 5.4% active. Drosophila S2 Gal4-RORgamma UAS-luciferase reporter, 20 h. P51450. Potency, µM (series often up to 53.6 µM), for the others: at the top dose activity change, negative = inhibition, usual class: inhibitors; further: potency means the concentration at half of the fitted maximal effect; nearly all actives have a fitted effect of over 60% in size
Target sequence (P51450 whole entry, looked up, the tested form may be a part): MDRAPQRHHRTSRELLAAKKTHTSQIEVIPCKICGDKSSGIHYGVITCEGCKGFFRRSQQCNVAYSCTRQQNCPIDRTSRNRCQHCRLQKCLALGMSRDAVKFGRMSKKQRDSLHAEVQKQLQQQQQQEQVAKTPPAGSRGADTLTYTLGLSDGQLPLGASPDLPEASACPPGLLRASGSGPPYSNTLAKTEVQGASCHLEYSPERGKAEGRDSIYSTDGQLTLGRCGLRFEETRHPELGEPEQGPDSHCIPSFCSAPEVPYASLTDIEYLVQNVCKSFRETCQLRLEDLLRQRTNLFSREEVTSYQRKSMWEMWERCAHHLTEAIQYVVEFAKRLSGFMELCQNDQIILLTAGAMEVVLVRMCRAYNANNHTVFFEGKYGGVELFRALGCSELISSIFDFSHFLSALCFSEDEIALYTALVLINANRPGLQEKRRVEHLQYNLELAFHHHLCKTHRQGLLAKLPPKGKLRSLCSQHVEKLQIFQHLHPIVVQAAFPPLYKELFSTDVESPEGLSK
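Luminescence from a UAS-regulated Photinus luciferase reporter in stably transfected Drosophila Schneider cells is measured; decreased signal marks ROR gamma inhibition. Fusion expression is induced by 700 uM copper sulfate for 20 hr.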
LDHA block: inhibitors of human lactate dehydrogenase A; P00338; purified LDHA, NADH/diaphorase-resazurin fluorescence; stronger effect = lower value; activity change, % (values are at about 110 or 230 µM); 480,000 tested, 0.15% active; AID 1347041; in the data active means activity change below about -30%; inconclusive means mostly about -25% to -30%;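 further: plate controls were DMSO wells for no effect and wells without enzyme for full effect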
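Resorufin fluorescence (ex540/em590), read at 0 and 20 min after diaphorase/resazurin addition, reports the NADH left after a 5 min room-temperature reaction of 2 nM human LDH5 with 0.06 mM NADH and 0.2 mM pyruvate.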
IL1B secr inh: blocks inflammasome-driven IL-1 beta release; THP-1 LPS/ATP IL-1B secretion, AlphaLISA, 16 h; stronger effect = lower value; activity change, % at 57.5 µM; 360,000 tested, 4.7% active; AID 743279; in the data active means activity change below about -50%; inconclusive means mostly about -30% to -49%
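THP-1 cells pretreated 1 hr with compounds (up to 57.5 uM final), then stimulated with LPS (250 ng/mL final) plus ATP (1.25 mM final); secreted IL-1B measured by AlphaLISA after 16 hr, decreased signal indicating inhibition.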
Starred values were filed as active, the others as inactive; ? = inconclusive; · = no result shown. Most compounds without a hit are left out; they make up all but 18% or so of the library. Unless noted, the call rests on the fitted dose curve; in most records, active means well fitted curve in the direction sought with a large enough effect; inconclusive means small, poorly fitted or top-dose-only effect, or another doubt; inactive means no such curve, though single readings can be large; an effect the other way counts as inactive or inconclusive. Unless noted, on the % scale 0 is the no-effect control and ±100 the full control effect.

SMILES | Gal4-VP16 FLuc | DT40 TDP1 no CPT | DT40 TDP1 CPT | RORgamma inh | LDHA block | IL1B secr inh
COC(=O)[C@@]1(Cc2ccc(F)cc2)[C@H]2c3cc(C(=O)N4CCCC4)n(C)c3C[C@H]2CN1C(=O)c1ccccc1 | · | 16µM* | 23µM* | · | 2 | -54*
CN(C)c1ccc(C(=N)Cc2ccc3ccccc3n2)cc1 | · | ? | 21µM* | · | 4 | 29
CC1(C(=O)NC2CCN(Cc3ccccc3)CC2)CCN1Cc1ccc(OC(F)(F)F)cc1 (stereo not drawn) | · | ? | ? | · | 1 | -7
CCOc1cc(/C=C2/SC(=S)N(Cc3ccccc3)C2=O)ccc1O | · | ? | ? | · | -10 | -7
CC(C(=O)O)C1CCC2C3CC=C4CC(O)CC[C@@]4(C)C3CC[C@]12C (stereo partly drawn) | 3% | 0% | 2% | -21% | · | ·
Cc1nn(-c2ccccc2)c(N2CCCC2)c1/C=N/NC(=O)c1ccccc1O | 10µM* | ? | ? | 10µM* | 3 | 15
CCOC(=O)c1ccccc1NC(=O)COc1ccccc1 | 1% | -17% | -8% | 1% | 0 | 8
Cc1cccc(NC(=O)NC(C(=O)N2CCc3ccccc32)c2ccccc2)c1 (stereo not drawn) | · | · | · | · | 1 | ·
Cc1cccc(NC(=O)/C(=C/c2cccc([N+](=O)[O-])c2)NC(=O)c2cccs2)c1 | ? | 1.8µM* | -46% | -33% | 2 | -6
COc1ccc(-n2c(C)cc(/C=C3\C(=O)NN(c4ccccc4)C3=O)c2C)cc1 | -20% | -15% | 4% | -39% | -9 | 3
Cc1cc(C)cc(NC(=O)CCn2c(=O)c3cccn3c3ccccc32)c1 | 3% | 8.2µM* | 5.8µM* | 6% | 1 | 20
O=C(CSc1nc2ccccc2s1)Nc1cc(F)ccc1F | · | · | · | · | 2 | ·
CCCN1CCN(c2nc3ccccc3nc2NS(=O)(=O)c2cccc(Cl)c2)CC1 | · | · | · | · | -3 | ·
CSc1nnc(NC(=O)C23CC4CC(CC(C4)C2)C3)s1 | ? | 16% | 4% | 18µM* | -21 | 15
C(=C\c1ccccc1)/CN1CCN(C(c2ccccc2)c2nnnn2C2CCCC2)CC1 (stereo not drawn) | · | 23µM* | 18µM* | · | -5 | -5
CC(NC(=O)CSc1nnc(-c2nn(Cc3ccccc3)c(=O)c3ccccc23)o1)c1ccccc1 (stereo not drawn) | · | · | · | · | -5 | ·
CCc1nnc2c(N3CCN(c4cccc(C)c4)C(C)C3)nc3ccccc3n12 (stereo not drawn) | · | ? | 21µM* | · | 5 | ·
Cc1[nH]c2ccccc2c1C(=O)CCl | 11µM* | 3.7µM* | 2.6µM* | 13µM* | 0 | -107*
Cc1ccc(S(=O)(=O)Nc2ccc3c(c2)C(=O)N([C@H](C)CO)C[C@H](C)[C@H](CN(C)C(=O)Nc2cccc4ccccc24)OCCCC[C@@H](C)O3)cc1 | · | 15µM* | 21µM* | · | 11 | -2
COc1cccc(OCCOc2c(OC)cccc2OC)c1 | 16% | ? | -27% | 10% | 12 | -60*
COC(=O)COc1ccc2c(-c3ccc(OC)cc3)cc(=O)oc2c1 | 18% | -2% | 0.41µM* | 4% | -5 | 24
CN(C)CCCNCC(=O)Nc1ccccc1N1CCOCC1 | 0% | -5% | -10% | -16% | -32* | 4
COc1ccccc1N1CCN(CC(=O)Nc2ccc(Cl)c(C(F)(F)F)c2)CC1 | ? | ? | 21µM* | ? | -1 | -10
N#Cc1ccccc1OCc1csc(-c2ccccc2)n1 | · | · | · | · | -4 | ·
Cc1nn(C)cc1-c1n[nH]c(=S)n1-c1ccc(Cl)cc1 | -4% | 9% | 2% | ? | -11 | 26
SMILES | Gal4-VP16 FLuc | DT40 TDP1 no CPT | DT40 TDP1 CPT | RORgamma inh | LDHA block | IL1B secr inh
Cc1cc2cc(CCNC(=O)c3ccc(S(=O)(=O)N4CCCC4)cc3)c(=O)[nH]c2cc1C | -9% | 21µM* | 18µM* | 6% | 19 | -27
Cc1c(C(=O)NC2CCS(=O)(=O)C2)nnn1-c1ccc(Cl)cc1 (stereo not drawn) | · | · | · | · | 6 | ·
Cc1cccc(NC(=O)CSc2nc3c([nH]c4ccccc43)c(=O)n2C)c1 | ? | 12µM* | 8.2µM* | 13µM* | -7 | 18
CC(C)(C)C(=O)/C(=C/c1ccncc1)n1cncn1 | 2.8µM* | 1.6µM* | 3.3µM* | 1µM* | -2 | -98*
CCCOC(=O)c1c(NC(=O)c2nc3nc(C)cc(C(F)F)n3n2)sc2c1CCCC2 | · | · | · | · | 6 | ·
CN(C)CC(O)COC(c1ccc(Cl)cc1)c1ccc(Cl)cc1 (stereo not drawn) | 0% | 21µM* | ? | -42% | 1 | -79*
CCOc1ccc(C(=O)CC(Sc2ccc(C)cc2)C(=O)O)cc1 (stereo not drawn) | ? | ? | ? | 4.5µM* | 1 | ?
Cc1cc(Cl)c(OCCCN2CCCCC2)c(Br)c1 | -2% | ? | -7% | -35% | -11 | -79*
CC(C)(C)c1cc(-c2n[nH]c(=S)n2-c2ccc(Cl)cc2)n[nH]1 | -17% | ? | ? | 7.1µM* | -2 | 4
C[C@@H]1CN([C@@H](C)CO)C(=O)c2cc(NS(=O)(=O)c3ccc(F)cc3)ccc2O[C@@H](C)CCCCO[C@H]1CN(C)C(=O)NC1CCCCC1 | · | ? | 23µM* | · | 3 | -12
CCOc1ccc(N(CC(=O)N/N=C/c2ccccn2)S(=O)(=O)c2ccc(Cl)cc2)cc1 | ? | 21µM* | ? | 10µM* | 2 | 33
COc1cc(C(=O)NCc2nc3ccccc3n2CC(C)C)cc(OC)c1OC | · | · | · | · | 0 | ·
Cc1ccc(-c2c(C)nn3c(N4CCN(CCO)CC4)cc(C)nc23)cc1 | · | · | · | · | 10 | ·
Cc1cc(N2CCN(CCO)CC2)n2nc(C)c(-c3ccc(F)cc3)c2n1 | · | · | · | · | 10 | ·
CC(CC(=O)Nc1ccc(Cl)c([N+](=O)[O-])c1)c1ccccc1 (stereo not drawn) | -11% | ? | ? | ? | 5 | -91*
COc1ccc(NC(=O)CC2C(=O)NCCN2C(=O)CN2CCN(c3ncccn3)CC2)cc1 (stereo not drawn) | · | · | · | · | -6 | ·
COc1ccc(C(=O)Nc2ccc(S(=O)(=O)N3CCCCC3)cc2)cc1OC | 4% | ? | ? | 19% | 4 | 47
Cc1cc(-c2ccc(C)c(S(=O)(=O)Nc3ccccc3F)c2)on1 | · | · | · | · | 3 | ·
Cc1c(C(=O)NN2CCOCC2)oc2ccccc12 | -2% | -1% | 0% | 1% | -1 | -13
O=C(O)c1cc(-c2cccnc2)nc2cc(N3CCOCC3)ccc12 | · | · | · | · | 25 | ·
C=C1CCN([C@@H](Cc2ccccc2)C(=O)NCc2ccc(Cl)cc2)S(=O)(=O)c2ccccc21 | · | 21µM* | ? | · | 0 | 0
COCCn1c(C)cc(C(=O)CSc2nnc(Nc3ccccc3C)s2)c1C | · | · | · | · | 6 | ·
COc1ccc(S(=O)(=O)N(CC(=O)NCCSc2ccccc2)c2ccc(Cl)cc2)cc1 | · | 12µM* | 16µM* | · | -15 | ·
CCCCN(CCCC)CCNC(=O)CSCc1ccc(C)cc1 | 0% | 21µM* | 26µM* | 0% | -23 | -9
COc1ccccc1N1CCN(C(=O)c2cccc(S(=O)(=O)N3c4ccccc4CC3C)c2)CC1 (stereo not drawn) | · | ? | 23µM* | · | -4 | ·
C=CCc1ccc(OCCOCCOc2cccc3ccc(C)nc23)c(OC)c1 | -11% | 11µM* | 18µM* | -31% | -15 | -10

Assay outcomes: PubChem, National Center for Advancing Translational Sciences (NCATS)
